# From PubChem
# Shown are actives, neighbours in structure and some others; about 3% of the full set was active somewhere.
# Tau ThT inhib = inhibitors of human tau fibril formation, thioflavin T binding | recombinant tau K18 P301L, heparin-induced fibrillization, ThT fluorescence | Potency, µM (series often up to 57.4 µM), hits mostly inhibitors | 270,000 compounds, 2.1% hits | P10636; also: nearly all actives have a fitted effect of over 55% in size
# Target sequence (P10636 561-689 P618L limits assumed): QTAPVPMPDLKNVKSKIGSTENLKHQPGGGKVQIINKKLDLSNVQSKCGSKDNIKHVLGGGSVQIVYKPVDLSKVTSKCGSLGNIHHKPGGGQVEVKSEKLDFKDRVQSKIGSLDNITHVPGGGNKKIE
#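 In this qHTS, human K18 P301L tau is incubated with compound and heparin for 6 hr at 37 C, and Thioflavin T fluorescence then reports fibril load.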
# FBPA coupling cs = counter-screen for Giardia aldolase inhibitors: coupling enzyme system; 290,000 compounds, 0.67% hits; activity change, negative = inhibition, % at 58.2 µM, hits read low; coupling enzyme system counterscreen, AmpLite Red fluorescence; in the data active = activity change below about -30%
#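 Counterscreen of the coupled detection system alone, without aldolase: glyceraldehyde-3-phosphate coupling enzymes plus AmpLite Red readout. Compounds at 57.5 uM final, 10 min RT preincubation, 20 min RT reaction, fluorescence 525/598 nm.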
# Tau fluor counter = counter-screen for tau fibril formation inhibitors; tau K18 P301L Alexa594 fluorescence, heparin fibrillization; Potency, µM (top dose mostly 57.7 µM); 280,000 compounds, 0.93% hits; AID 1463; also: nearly all actives have a fitted effect of over 55% in size
#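 Human tau K18 P301L (15 uM unlabeled, 0.24 uM Alexa 594-labeled) in 100 mM sodium acetate pH 7 with 20 uM heparin, 6 hr at 37 C. ThT 30 uM added, 1 hr ambient; Alexa 594 FP and total fluorescence read at 555/632 nm.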
# Tau fibril FP = inhibitors of human tau fibril formation; P10636; K18 P301L tau heparin fibrillization, Alexa594 FP, 6 h; Potency, µM (series often up to 57.7 µM), usual class: inhibitors; 280,000 compounds, 0.39% hits; also: nearly all actives have a fitted effect of over 55% in size
#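 Heparin (20 uM) drove fibril formation of recombinant tau K18 P301L, 15 uM unlabeled with 0.24 uM Alexa 594 label, for 6 hr at 37 C in 100 mM sodium acetate pH 7. Fluorescence polarization (555/632 nm) read 1 hr after 30 uM ThT.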
# JMJD2E inh = blocks human JMJD2E demethylase activity | Potency, µM (top dose mostly 57.1 µM), hits mostly inhibitors | B2RXH2 | 230,000 compounds, 1.6% hits | JMJD2E catalytic domain, FDH-coupled NADH fluorescence (FDH is formaldehyde dehydrogenase); also: nearly all actives have a fitted effect of over 50% in size
# Target sequence (B2RXH2 1-337 limits assumed): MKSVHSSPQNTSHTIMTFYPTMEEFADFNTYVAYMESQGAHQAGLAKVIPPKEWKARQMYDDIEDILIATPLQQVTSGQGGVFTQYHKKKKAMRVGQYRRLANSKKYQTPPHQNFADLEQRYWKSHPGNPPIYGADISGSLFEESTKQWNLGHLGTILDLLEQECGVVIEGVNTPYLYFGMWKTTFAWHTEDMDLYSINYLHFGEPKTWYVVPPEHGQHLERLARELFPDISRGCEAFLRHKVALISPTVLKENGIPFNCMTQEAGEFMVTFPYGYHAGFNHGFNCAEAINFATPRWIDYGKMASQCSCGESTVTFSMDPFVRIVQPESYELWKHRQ
# A number is an active result; 0 = inactive; ? = inconclusive; - = not tested or not shown; ! = a repeat was not active; [ ] = remark or other dose. Unless noted, calls follow the shape of the dose curve; as a rule, active = well fitted curve in the direction sought with a large enough effect; inconclusive = small, poorly fitted or top-dose-only effect, or another doubt; inactive = no such curve, though single readings can be large; an effect the other way counts as inactive or inconclusive.
SMILES,Tau ThT inhib,FBPA coupling cs,Tau fluor counter,Tau fibril FP,JMJD2E inh
C/C(Cn1nnc([N+](=O)[O-])n1)=N\NC(=O)c1ccccc1Cl,0,-40,0,0,0
COc1cccc(/C=N/NC(=O)c2ccc(=O)n(C)c2)c1O,0,0,0,0,11µM
Oc1c(Br)cc(Br)cc1CNc1ccc(F)cc1,?,-33,?,0,0
CC(=O)Nc1nonc1-c1nnc(SCC(=O)N(C)c2ccccc2)n1C,0,-,0,0,-
CCn1cc(C(=O)NCCCOC)c(=O)c2cc(S(=O)(=O)N3CCc4ccccc4C3)ccc21,0,-,0,0,-
CSc1ncc(CN2CCc3c([nH]c4ccccc34)C2c2cccc(O)c2)cn1 (stereo unspecified),0,0,15.8µM[quencher],0,?
Cc1oc(/N=C/c2ccccc2O)c(C#N)c1C,0,0,0,0,0
COc1ccc(NC(=O)C2CCCN(c3nnc(C)c4c(C)n(-c5ccccc5)nc34)C2)cc1Cl (stereo unspecified),0,-,0,0,-
COc1ccc(Cl)cc1Nc1ncnc2c1nc1n2CCCC1,0,-,0,0,-
CNc1ccc(Br)cc(C(=O)/C=C/c2ccc(OC)cc2OC)c1=O,11.2µM,-38.5,?,?,?
Cc1cccc(/C=N/NC(=O)Cc2ccc(Cl)cc2)c1O,-,0,-,-,-
O=C(/C=C/c1ccc(Cl)cc1Cl)c1ccc[nH]1,?,0,0,0,0
Cn1cc(/C=C2\SC(=S)N(NC(=O)c3ccccc3)C2=O)c2ccccc21,?,0,0,25µM,0
Cc1[nH]n(-c2ccc([N+](=O)[O-])cc2)c(=O)c1C=NCCc1c(C)[nH]c2ccccc12,?,0,22µM[quencher],?,0
CN(C)c1ccc(Nc2nc3ccccc3n3nnnc23)cc1,7.9µM,-,11µM[quencher],0,-
CCN(C(=O)c1c(C)oc2ncnc(N3CCCCC3)c12)c1cc(C)ccc1C,0,-,?,0,-
COc1ccc(CCN(C(=S)Nc2ccccc2)C2CC(=O)N(c3ccccc3)C2=O)cc1 (stereo unspecified),0,0,?,0,0
CN(C)c1ccc(NC(=O)C(=O)C2C(=O)Nc3ccccc32)cc1 (stereo unspecified),14µM,0,0,0,0
Cc1ccccc1NC(=O)c1sc2nc3n(c(=O)c2c1C)CCC3,0,-,4.5µM[quencher],?,-
Cc1ccc(O)c(-c2cc(-c3cccc(F)c3)n[nH]2)c1,0,0,32µM[quencher],?,0
CC(NC(=O)/C(C#N)=C/c1ccc([N+](=O)[O-])o1)c1ccccc1 (stereo unspecified),-,-36.1,-,-,-
c1cncc(-c2cc(-n3ccnc3)ncn2)c1,-,0,-,-,-
Cc1ccc(N=N/C(=C\O)C(=O)c2ccc(Cl)cc2)cc1,28.2µM,0,0,0,0
CN(C(=O)CSc1nc2ccc(NC(=O)c3cccs3)cc2s1)c1ccccc1,0,-,?,?,-
COCC(=O)N1c2nc(-c3ccco3)nn2C2(CCCCC2)[C@@H]2CCCC[C@@H]21,0,-,0,0,-
SMILES,Tau ThT inhib,FBPA coupling cs,Tau fluor counter,Tau fibril FP,JMJD2E inh
CCOC(=O)N1CCN(c2cc(NCCC(=O)O)c3c4c(onc24)-c2ccccc2C3=O)CC1,11µM,-54,?,32µM,0
Cc1cccc(NC(=O)COc2ccc(/C=C\c3[nH]c(=O)[nH]c(=O)c3[N+](=O)[O-])cc2)c1,10µM,0,0,0,0
Cc1ccc(NC(=O)CSc2nc(-c3ccccc3Cl)nc3cc(=O)[nH]n23)c(C)c1,0,-,0,0,-
CC[C@H](C)[C@H](NC(=O)[C@H](C)NC(=O)CNC(=O)[C@H](CCCN=C(N)N)NC(=O)[C@H](C)NC(=O)[C@H](CC(C)C)NC(=O)[C@H](CCC(=O)O)NC(=O)[C@H](CC(C)C)NC(=O)[C@H](C)NC(=O)[C@@H](N)CCC(=O)O)C(=O)N[C@@H](Cc1ccccc1)C(=O)N[C@@H](CCC(N)=O)C(=O)N[C@@H](C)C(=O)O,-,0,-,-,-
Cc1c(NC(=O)Nc2ccccc2C(F)(F)F)sc2nc3n(c(=O)c12)CCC(C)CC3 (stereo unspecified),0,-,13µM[quencher],?,-
Nc1c2c(nc3ccc(Br)cc13)N(c1ccccc1)CC2,?,0,14µM[quencher],0,?
CCCCn1c(SCC(=O)c2ccc(O)c(O)c2)nc2ccsc2c1=O,?,0,?,0,?
Cc1ccc(S(=O)(=O)N2CCN=C2SCc2ccccc2)cc1,0,-35.1,0,0,0
C=CCc1cccc(/C=N/NC(=O)c2ccccc2OC)c1O,0,0,0,0,31.6µM
O=C(Nc1nnc(COc2ccccc2F)s1)Nc1ccccc1F,-,0,?,14µM,0
O=C(Nc1ccccc1)NC1CCS(=O)(=O)C1 (stereo unspecified),0,0,0,0,0
Cn1cccc1/C=N/NC(=O)Cc1ccccc1,-,0,0,0,0
COc1ccc(-c2cn3nc(N4CCC(C(=O)Nc5ccc(C)cc5)CC4)sc3n2)cc1,?,-,0,0,-
CCCCNC(=O)CSc1nc2ccccc2c(=O)n1CCNC(C)=O,0,0,0,0,0
CCN(CC)c1cc(C)c2cc(NC(=O)/C=C/c3ccccc3OC(C)C)ccc2n1,?,-,7.94µM[quencher],?,-
Cc1cc(C)c2c(c1)/C(=N\N=c1\sc3ccccc3n1C)C(=O)N2,4.5µM,0,0,0,0
NC(=O)c1cccc2ccccc12,0,0,0,0,0
COc1ccc(-c2csc(-c3nc(-c4ccc(Br)s4)cs3)n2)cc1F,0,-,0,0,-
CC1=NN(Cc2ccccc2)C(=O)/C1=C\c1ccc(N(C)C)cc1,20µM,0,0,0,0
CCc1ccc[n+](-c2[nH]c(=O)sc2/C=N/NC([S-])=Nc2ccccc2)c1,25µM,0,0,?,3.5µM
Cc1ccc(-n2nc(C)c3c2OC(N)=C(C#N)C3c2ccc(F)cc2)cc1 (stereo unspecified),0,0,0,0,0
